In the library only some 2.1% were active in any assay of this set; here they are far more common.
ROS inducer: cancer cell ROS induction | AID 624156 | U2OS ROS induction, H2DCF-DA fluorescence | 46,000 tested, 2% active | ROS induction (% of piperlongumine), % at 10 µM; in the data active = ROS induction above about 79%, passing the limit was not always enough;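 also: 0% = DMSO vehicle median and 100% = reference compound median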
YB-1 expression: YB-1 expression inhibition. U2OS, qRT-PCR YB-1 vs CDIP delta delta Cp, 16 h; hits give high values; zero = DMSO, each unit about twofold. delta delta Cp (YB-1 minus CDIP) (no concentration beside the values). 30,000 tested, 0.37% active;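 active = delta delta Cp rounded down to an integer at or above 3, about 3 SD of DMSO wells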;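 also: higher means less YB-1 transcript or more CDIP transcript relative to DMSO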
PD-1 reverse act: reversal of PD-1 mediated T-cell inhibition; primary human CD4 T cells, PD-L1 beads, CellTiter-Glo 96 h; activation, % (concentration not given with the values); 29,000 tested, under 10 active; AID 2316; call rule not given here;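 also: 0% = median vehicle wells and 100% = positive control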
* marks the source's active call; other numbers are inactive results; x = no result given.

SMILES | ROS inducer | YB-1 expression | PD-1 reverse act
Cc1ccc(NC(=O)CSc2nc3c(c(=O)n2CCc2ccccc2)SCC3)cc1Cl | 18.8 | x | x
COc1ccc(NC(=O)Cc2nc(-c3ccc([N+](=O)[O-])cc3)cs2)cc1 | 94.2* | x | -2.0
CCCNC(=O)c1ccc(-n2c(=S)[nH]c3ccccc3c2=O)cc1 | 3.6 | x | x
S=C(NC1CCCCC1)N(Cc1ccccc1)CC1CC=CCC1 (stereo not drawn) | 39.3 | x | x
O=C(Cn1ncc2ccccc21)NC1CCCc2ccccc21 (stereo not drawn) | -3.4 | x | x
CC1CCN(S(=O)(=O)c2ccc(C(=O)NC34CC5CC(CC(C5)C3)C4)cc2)CC1 | 0.0 | x | x
NS(=O)(=O)c1ccc(CCn2c(=S)[nH]c3c(sc4ccccc43)c2=O)cc1 | -5.1 | x | x
Cc1ccc(S(=O)(=O)Nc2ccc3c(c2)C(=O)N([C@H](C)CO)C[C@H](C)[C@@H](CN(C)CC2CCCCC2)OCCCC[C@@H](C)O3)cc1 | 12.4 | -0.149 | -1.7
CN1CCN(NC(=O)CCN2C(=O)/C(=C\c3ccccc3)SC2=S)CC1 | 4.1 | -0.0177 | 0.2
C=C1C(=O)O[C@H]2C1CCC(C)=C1C(=O)C=C(C)[C@@]12O (stereo partly drawn) | 69.3 | 0.177 | -4.5
Nc1ncnc2c1cnn2-c1ccccc1 | 34.8 | 3.88* | -1.2
COc1ccc(C#Cc2cnc3c(c2)C(=O)N([C@H](C)CO)C[C@H](C)[C@H](CN(C)C(=O)Nc2ccc4c(c2)OCO4)O3)cc1OC | 118.4* | 0.0502 | x
Cc1ccc2c(cnn2C(=O)CCCC(=O)O)c1 | 9.4 | x | x
CC(C)CC(NS(=O)(=O)c1ccc(C(C)(C)C)cc1)C(=O)O (stereo not drawn) | -5.9 | x | 0.6
C[C@@H]1CCCCO[C@H](CN(C)C(=O)C2CCCCC2)[C@@H](C)CN([C@H](C)CO)C(=O)c2cc(NS(=O)(=O)c3ccc(Cl)cc3)ccc2O1 | 35.1 | 0.293 | x
C[C@@H]1CCCCO[C@H](CN(C)C(=O)c2ccncc2)[C@@H](C)CN([C@H](C)CO)C(=O)c2cc(NC(=O)NC3CCCCC3)ccc2O1 | 122.6* | 0.118 | 0.9
C[C@@H]1CCCCO[C@H](CN(C)C(=O)c2ccncc2)[C@@H](C)CN([C@H](C)CO)C(=O)c2cc(NS(=O)(=O)c3ccc(F)cc3)ccc2O1 | -1.6 | 0.244 | 0.3
Cc1ccc(S[C@]2(C(=O)NCC(F)(F)F)CC(=O)N(C3CCCCC3)[C@@H]2c2ccc(CO)cc2I)cc1 | 18.9 | 0.19 | x
CC(=O)OCC(=O)[C@@]12OC3(CCCC3)O[C@@H]1CC1C3CCC4=CC(=O)C=C[C@]4(C)[C@@]3(F)[C@@H](O)C[C@@]12C (stereo partly drawn) | 129.5* | -0.0579 | x
C[C@@H]1CN([C@@H](C)CO)C(=O)c2cc(NC(=O)C3CCCCC3)ccc2O[C@H]1CN(C)C(=O)Nc1cccc2ccccc12 | 13.4 | 5.59* | 0.6
[N-]=[N+]=NCc1ccccc1C[C@@]1(C(=O)NCc2ccccc2)N=C(c2ccc(OCCCO)cc2)O[C@@H]1c1ccccc1 | 118.3* | 0.813 | x
COc1cc2c(cc1OC)CN(C(=O)[C@H]1[C@@H]3C(=O)O[C@@H](c4ccccc4)[C@@H](c4ccccc4)N3[C@@H](c3ccccc3OCCO)[C@]13C(=O)Nc1ccc(C#CC4(O)CCCCCC4)cc13)CC2 | 95.9* | 0.0553 | x
COc1ccccc1NC(=O)CSc1nc(-c2ccc(C)cc2)nc2c1COC(C)(C)C2 | 9.8 | x | -3.4
CCOC(=O)C1(O)c2ccccc2NC(=O)N1C (stereo not drawn) | 0.8 | x | x
COc1cc(/C=C2\SC(=S)NC2=O)ccc1OCc1cccc2ccccc12 | 21.7 | x | x
SMILES | ROS inducer | YB-1 expression | PD-1 reverse act
Cc1ccc(N(CC(=O)Nc2c(C)cc(C)cc2C)S(C)(=O)=O)cc1 | 1.3 | x | -0.3
Cc1cc(C(=O)Nc2cccc3c2O[C@H](CN(C)Cc2ccc(Oc4ccccc4)cc2)[C@H](C)CN([C@@H](C)CO)C3=O)n(C)n1 | 20.9 | -0.368 | 0.8
COc1ccc(C)cc1N(C)C(=O)c1nn(C)c2c1COc1ccccc1-2 | 19.3 | x | x
COc1cc(OC)c(O[C@@H]2O[C@H](COC(=O)c3cc(O)c(O)c(O)c3)[C@@H](O)[C@H](O)[C@H]2O)c(OC)c1 | 4.2 | 5.57* | -1.9
C[C@H]1CN([C@@H](C)CO)C(=O)c2cc(NC(=O)Cc3cn(C)c4ccccc34)ccc2O[C@@H]1CN(C)Cc1ccc(-c2ccccc2)cc1 | 152.8* | 0.272 | -2.4
CCC(C)CCC(O)C1=C(C)C(O)OC1=O (stereo not drawn) | -3.8 | -0.935 | 0.4
C[C@@H]1CCCCO[C@@H](CN(C)C(=O)C2CCCCC2)[C@@H](C)CN([C@H](C)CO)C(=O)c2cc(NS(=O)(=O)c3ccccc3)ccc2O1 | 109.7* | -0.452 | x
C[C@@H]1CCCCO[C@@H](CN(C)C(=O)Nc2ccc3c(c2)OCO3)[C@@H](C)CN([C@H](C)CO)C(=O)c2cc(NC(=O)NC3CCCCC3)ccc2O1 | 121.1* | -0.855 | -0.3
COc1ccc(-c2nc3ccccc3s2)cc1 | -4.7 | -0.0539 | 0.0
COc1ccc(NC(=O)CN2CCOCC2)c([N+](=O)[O-])c1 | -5.3 | x | 1.6
Cc1ccc(-n2c(SCC(=O)C(C)(C)C)nc3ccccc3c2=O)cc1 | 0.8 | x | x
c1ccc(-n2ncc3c(N4CCc5ccccc54)ncnc32)cc1 | -4.3 | 0.263 | 2.8
COCCOC(=O)N1C(=O)[C@@]2(c3cc(C#Cc4ccc(OC)cc4)ccc31)[C@H](c1ccccc1OCCO)N1[C@H](c3ccccc3)[C@H](c3ccccc3)OC(=O)[C@H]1[C@@H]2C(N)=O | 74.3 | 0.265 | x
Cc1cc(C(=O)Nc2cccc3c2O[C@@H](CN(C)Cc2ccc(Oc4ccccc4)cc2)[C@@H](C)CN([C@@H](C)CO)C3=O)n(C)n1 | 56.9 | 0.601 | -1.1
CCn1nc(C)c(Br)c1-c1nc(-c2ccccc2)no1 | -6.0 | x | x
CC(=O)OCC1=C[C@@H](O)[C@@H]2C=CO[C@@H](OC3OC(CO)C(O)C(O)C3O)[C@H]12 (stereo partly drawn) | -10.1 | 2.32 | 1.3
COc1ccc(NC(=O)Nc2ccc3c(c2)C(=O)N([C@H](C)CO)C[C@H](C)[C@@H](CN(C)C(=O)Nc2ccc4c(c2)OCO4)OCCCC[C@@H](C)O3)cc1 | 19.8 | -0.128 | 0.8
Cc1cc(C(F)(F)F)nc(SCC(=O)Nc2ccccc2C(F)(F)F)n1 | -24.7 | x | -0.5
Nc1ccc(C(=O)CC2(O)C(=O)Nc3ccc(F)cc32)cc1 (stereo not drawn) | -4.9 | x | -0.1
O=C(N1CCCCC1)[C@]1(CCS(=O)(=O)c2ccccc2)N=C(c2ccc(OCCCO)cc2)O[C@@H]1c1ccccc1 | 88.2* | -0.158 | x
c1ccc(C2C3=C(CCCC3)SC3=C2CCCC3)cc1 | 11.4 | 0.0816 | -0.6
CC(C)(C)c1ccc(-c2nc(=O)[nH]n2-c2ccccc2)cc1 | -3.6 | x | x
COc1ccc(NC(=O)OCC23COCN2COC3)cc1 | -8.5 | x | x
COCCCNC(=O)[C@@]1(Cc2ccccc2CN=[N+]=[N-])N=C(c2ccc(OCCCO)cc2)O[C@H]1c1ccccc1 | 25.6 | 0.582 | x
C[C@H](CO)N1C[C@H](C)[C@H](CN(C)C(=O)Nc2ccccc2)Oc2ncc(C#Cc3ccc(F)cc3)cc2C1=O | 132.0* | -0.506 | x
[N-]=[N+]=NCc1ccccc1C[C@]1(C(=O)N2CCCCC2)N=C(c2ccc(OCCCO)cc2)O[C@H]1c1ccccc1 | 155.0* | -0.0634 | x
